Test results published in the supplement of paper PMC11732987, “Enantioselective OTUD7B fragment discovery through chemoproteomics screening and high-throughput optimisation” (Communications Chemistry, 2025).

How the values were obtained:
Assay in all cases: log2 ratio of Biotin-Ahx-Ub-VS probe labelling (fragment/DMSO); higher = less target engagement (more negative = stronger competition), active = hit call of the paper (q ≤ 0.05, log2 ratio ≤ -1)
Settings in all cases: compound concentration: 200 uM; treatment time: 3 h
USP19 = biological target: T1, USP19 (UniProt O94966)
T1 sequence (whole entry): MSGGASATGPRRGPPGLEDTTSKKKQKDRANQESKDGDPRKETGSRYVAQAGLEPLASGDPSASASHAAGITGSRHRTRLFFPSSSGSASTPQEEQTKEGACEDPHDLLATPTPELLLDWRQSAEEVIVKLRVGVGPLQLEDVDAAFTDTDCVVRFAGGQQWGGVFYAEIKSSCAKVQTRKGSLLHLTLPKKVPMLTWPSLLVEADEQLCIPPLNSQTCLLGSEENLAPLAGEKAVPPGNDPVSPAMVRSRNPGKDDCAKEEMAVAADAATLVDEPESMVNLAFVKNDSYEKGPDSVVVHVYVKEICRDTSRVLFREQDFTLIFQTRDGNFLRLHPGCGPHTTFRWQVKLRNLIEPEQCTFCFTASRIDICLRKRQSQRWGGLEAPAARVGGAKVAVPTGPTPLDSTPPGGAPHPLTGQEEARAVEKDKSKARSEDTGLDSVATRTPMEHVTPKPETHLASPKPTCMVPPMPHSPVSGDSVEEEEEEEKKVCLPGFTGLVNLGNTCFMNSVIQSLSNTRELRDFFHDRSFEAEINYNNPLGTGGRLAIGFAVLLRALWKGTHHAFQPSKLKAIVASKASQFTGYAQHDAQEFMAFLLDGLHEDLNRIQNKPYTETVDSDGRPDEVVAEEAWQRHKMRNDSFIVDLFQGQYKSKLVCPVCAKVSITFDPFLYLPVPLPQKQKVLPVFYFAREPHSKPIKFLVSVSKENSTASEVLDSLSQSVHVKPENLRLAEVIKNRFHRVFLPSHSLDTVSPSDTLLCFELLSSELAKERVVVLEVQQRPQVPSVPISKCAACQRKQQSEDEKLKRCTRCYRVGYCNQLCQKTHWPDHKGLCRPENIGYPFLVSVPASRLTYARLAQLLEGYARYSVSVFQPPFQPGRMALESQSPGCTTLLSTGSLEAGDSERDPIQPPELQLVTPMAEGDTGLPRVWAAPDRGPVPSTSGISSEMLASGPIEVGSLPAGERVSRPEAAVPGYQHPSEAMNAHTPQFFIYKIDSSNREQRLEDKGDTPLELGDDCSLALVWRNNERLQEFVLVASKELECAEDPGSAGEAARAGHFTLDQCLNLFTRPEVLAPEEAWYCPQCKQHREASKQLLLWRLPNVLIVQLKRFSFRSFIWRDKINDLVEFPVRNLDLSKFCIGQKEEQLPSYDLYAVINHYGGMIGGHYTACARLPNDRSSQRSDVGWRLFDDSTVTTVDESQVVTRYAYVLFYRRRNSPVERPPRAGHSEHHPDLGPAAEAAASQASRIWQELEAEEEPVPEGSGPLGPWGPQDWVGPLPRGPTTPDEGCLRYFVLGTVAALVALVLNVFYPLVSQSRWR
How it was run: (§1)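 The table lists average log2 ratios of fragment over vehicle, from an unpaired t-test on global-median-normalised Spectronaut label-free quantities. Proteins with ≥2 unique peptides were used. Samples were HEK293T lysate (495 µg) treated in triplicate with fragment at 200 µM or vehicle for 3 h, then with Biotin-Ahx-Ub-VS (0.5 µM final) for 1 h, with labelled DUBs NeutrAvidin-enriched and run by diaPASEF LC-MS/MS.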

USP22 = biological target: T2, USP22 (UniProt Q9UPT9)
T2 sequence (whole entry): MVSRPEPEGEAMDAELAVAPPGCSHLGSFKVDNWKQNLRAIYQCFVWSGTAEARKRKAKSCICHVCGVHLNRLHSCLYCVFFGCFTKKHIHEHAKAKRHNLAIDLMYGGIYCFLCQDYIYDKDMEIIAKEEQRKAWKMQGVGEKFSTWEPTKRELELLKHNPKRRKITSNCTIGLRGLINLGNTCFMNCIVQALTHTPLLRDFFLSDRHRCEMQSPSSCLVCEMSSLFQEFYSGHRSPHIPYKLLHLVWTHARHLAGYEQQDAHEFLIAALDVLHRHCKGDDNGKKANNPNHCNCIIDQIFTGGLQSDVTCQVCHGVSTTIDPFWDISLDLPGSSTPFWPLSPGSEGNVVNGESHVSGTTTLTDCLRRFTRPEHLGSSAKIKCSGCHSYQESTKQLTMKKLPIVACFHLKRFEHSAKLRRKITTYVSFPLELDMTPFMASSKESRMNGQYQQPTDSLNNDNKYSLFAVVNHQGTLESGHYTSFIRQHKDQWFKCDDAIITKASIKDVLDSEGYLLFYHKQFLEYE
How it was run: as §1

USP24 = USP24 (UniProt Q9UPU5)
Sequence of USP24 (Q9UPU5 whole entry): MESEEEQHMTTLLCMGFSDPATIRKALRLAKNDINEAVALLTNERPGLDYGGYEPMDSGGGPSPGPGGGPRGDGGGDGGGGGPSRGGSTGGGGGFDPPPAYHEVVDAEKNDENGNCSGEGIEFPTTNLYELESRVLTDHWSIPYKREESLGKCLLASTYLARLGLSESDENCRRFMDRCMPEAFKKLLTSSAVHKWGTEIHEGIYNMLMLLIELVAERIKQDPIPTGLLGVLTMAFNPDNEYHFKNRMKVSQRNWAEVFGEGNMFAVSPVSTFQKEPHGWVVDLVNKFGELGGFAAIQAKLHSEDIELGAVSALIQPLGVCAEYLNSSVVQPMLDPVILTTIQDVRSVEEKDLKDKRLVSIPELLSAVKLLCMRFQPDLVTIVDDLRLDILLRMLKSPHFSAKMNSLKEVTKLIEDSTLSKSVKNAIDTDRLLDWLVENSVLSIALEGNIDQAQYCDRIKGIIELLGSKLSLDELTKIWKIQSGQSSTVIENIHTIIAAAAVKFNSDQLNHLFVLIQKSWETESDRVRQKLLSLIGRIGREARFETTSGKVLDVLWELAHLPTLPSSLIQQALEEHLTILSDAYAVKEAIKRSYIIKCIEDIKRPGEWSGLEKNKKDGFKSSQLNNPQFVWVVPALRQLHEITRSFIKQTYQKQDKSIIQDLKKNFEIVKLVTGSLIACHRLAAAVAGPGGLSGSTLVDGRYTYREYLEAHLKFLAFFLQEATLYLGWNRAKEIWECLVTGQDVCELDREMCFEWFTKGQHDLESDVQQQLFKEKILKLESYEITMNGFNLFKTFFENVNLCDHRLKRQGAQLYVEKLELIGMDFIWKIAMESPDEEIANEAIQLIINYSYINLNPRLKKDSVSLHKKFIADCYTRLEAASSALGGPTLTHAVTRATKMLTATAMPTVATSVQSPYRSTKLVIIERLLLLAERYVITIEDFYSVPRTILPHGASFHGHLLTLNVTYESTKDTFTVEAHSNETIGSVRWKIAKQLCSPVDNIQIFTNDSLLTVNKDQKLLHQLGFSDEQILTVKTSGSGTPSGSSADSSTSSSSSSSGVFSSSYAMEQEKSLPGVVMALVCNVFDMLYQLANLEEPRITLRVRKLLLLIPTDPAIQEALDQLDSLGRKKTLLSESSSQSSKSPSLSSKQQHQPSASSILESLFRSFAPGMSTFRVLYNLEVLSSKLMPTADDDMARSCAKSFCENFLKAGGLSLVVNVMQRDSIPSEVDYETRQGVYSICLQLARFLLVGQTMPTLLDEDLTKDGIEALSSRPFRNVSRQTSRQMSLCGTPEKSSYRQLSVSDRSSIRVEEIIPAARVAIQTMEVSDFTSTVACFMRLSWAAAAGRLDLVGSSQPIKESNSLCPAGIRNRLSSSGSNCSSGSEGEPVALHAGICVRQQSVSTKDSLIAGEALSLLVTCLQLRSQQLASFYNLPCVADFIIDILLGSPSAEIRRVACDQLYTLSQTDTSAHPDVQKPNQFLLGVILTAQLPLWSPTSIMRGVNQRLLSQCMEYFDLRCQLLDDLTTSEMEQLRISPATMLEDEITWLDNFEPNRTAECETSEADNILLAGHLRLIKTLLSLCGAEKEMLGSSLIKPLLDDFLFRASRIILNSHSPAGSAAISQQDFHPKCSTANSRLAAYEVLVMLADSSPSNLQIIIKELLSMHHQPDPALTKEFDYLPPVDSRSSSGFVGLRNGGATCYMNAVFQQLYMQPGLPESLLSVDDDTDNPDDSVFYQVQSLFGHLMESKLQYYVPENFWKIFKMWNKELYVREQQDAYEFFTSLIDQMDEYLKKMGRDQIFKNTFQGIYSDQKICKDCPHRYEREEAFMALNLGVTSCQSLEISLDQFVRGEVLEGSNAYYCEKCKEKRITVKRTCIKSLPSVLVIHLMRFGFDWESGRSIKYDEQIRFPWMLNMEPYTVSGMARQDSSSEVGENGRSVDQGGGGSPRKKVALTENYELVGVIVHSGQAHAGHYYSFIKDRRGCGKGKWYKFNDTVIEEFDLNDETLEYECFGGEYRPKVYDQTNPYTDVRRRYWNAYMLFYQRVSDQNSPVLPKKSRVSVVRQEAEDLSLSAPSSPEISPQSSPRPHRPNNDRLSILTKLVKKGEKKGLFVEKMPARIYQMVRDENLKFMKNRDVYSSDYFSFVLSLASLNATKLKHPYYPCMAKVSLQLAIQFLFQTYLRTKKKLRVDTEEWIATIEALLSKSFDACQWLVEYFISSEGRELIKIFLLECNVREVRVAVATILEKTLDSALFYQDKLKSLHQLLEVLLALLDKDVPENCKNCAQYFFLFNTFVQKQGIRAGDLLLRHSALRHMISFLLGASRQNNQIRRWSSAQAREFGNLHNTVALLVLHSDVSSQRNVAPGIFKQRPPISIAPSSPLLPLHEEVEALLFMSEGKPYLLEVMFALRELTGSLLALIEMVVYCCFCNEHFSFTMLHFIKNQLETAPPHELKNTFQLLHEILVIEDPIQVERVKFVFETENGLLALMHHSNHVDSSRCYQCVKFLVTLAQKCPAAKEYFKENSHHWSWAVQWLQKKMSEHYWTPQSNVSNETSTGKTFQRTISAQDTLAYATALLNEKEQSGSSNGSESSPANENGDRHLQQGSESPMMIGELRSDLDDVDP
How it was run: as §1

USP25 = biological target: T3, USP25 (UniProt Q9UHP3)
T3 sequence (whole entry): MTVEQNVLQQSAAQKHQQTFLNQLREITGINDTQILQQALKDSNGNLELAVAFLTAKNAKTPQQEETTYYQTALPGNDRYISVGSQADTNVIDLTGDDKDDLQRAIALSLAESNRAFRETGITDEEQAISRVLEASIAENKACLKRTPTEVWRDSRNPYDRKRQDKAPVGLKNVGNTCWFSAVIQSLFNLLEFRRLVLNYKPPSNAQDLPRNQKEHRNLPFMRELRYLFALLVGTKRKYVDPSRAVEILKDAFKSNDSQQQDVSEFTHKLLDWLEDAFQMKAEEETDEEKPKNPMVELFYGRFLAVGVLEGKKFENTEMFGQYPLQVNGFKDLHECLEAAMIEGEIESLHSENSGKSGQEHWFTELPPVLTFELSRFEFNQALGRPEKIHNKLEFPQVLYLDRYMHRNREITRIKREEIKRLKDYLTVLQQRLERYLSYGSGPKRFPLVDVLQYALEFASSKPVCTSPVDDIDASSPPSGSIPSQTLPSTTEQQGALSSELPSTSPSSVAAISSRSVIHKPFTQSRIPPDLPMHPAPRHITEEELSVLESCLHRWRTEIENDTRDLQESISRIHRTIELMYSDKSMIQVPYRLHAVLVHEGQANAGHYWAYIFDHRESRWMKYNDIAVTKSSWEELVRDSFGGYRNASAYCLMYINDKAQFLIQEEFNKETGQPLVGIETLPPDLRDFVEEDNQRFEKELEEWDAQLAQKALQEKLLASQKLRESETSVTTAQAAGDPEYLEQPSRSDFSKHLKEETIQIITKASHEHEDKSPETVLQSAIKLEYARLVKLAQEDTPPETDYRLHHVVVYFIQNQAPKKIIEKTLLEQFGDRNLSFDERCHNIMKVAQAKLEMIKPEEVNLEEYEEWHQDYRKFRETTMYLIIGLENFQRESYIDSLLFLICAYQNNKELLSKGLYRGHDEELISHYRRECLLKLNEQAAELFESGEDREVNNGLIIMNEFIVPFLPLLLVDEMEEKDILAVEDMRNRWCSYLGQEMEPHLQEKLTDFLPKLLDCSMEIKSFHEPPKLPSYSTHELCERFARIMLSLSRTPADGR
How it was run: as §1

USP28 = biological target: T4, USP28 (UniProt Q96RU2)
T4 sequence (whole entry): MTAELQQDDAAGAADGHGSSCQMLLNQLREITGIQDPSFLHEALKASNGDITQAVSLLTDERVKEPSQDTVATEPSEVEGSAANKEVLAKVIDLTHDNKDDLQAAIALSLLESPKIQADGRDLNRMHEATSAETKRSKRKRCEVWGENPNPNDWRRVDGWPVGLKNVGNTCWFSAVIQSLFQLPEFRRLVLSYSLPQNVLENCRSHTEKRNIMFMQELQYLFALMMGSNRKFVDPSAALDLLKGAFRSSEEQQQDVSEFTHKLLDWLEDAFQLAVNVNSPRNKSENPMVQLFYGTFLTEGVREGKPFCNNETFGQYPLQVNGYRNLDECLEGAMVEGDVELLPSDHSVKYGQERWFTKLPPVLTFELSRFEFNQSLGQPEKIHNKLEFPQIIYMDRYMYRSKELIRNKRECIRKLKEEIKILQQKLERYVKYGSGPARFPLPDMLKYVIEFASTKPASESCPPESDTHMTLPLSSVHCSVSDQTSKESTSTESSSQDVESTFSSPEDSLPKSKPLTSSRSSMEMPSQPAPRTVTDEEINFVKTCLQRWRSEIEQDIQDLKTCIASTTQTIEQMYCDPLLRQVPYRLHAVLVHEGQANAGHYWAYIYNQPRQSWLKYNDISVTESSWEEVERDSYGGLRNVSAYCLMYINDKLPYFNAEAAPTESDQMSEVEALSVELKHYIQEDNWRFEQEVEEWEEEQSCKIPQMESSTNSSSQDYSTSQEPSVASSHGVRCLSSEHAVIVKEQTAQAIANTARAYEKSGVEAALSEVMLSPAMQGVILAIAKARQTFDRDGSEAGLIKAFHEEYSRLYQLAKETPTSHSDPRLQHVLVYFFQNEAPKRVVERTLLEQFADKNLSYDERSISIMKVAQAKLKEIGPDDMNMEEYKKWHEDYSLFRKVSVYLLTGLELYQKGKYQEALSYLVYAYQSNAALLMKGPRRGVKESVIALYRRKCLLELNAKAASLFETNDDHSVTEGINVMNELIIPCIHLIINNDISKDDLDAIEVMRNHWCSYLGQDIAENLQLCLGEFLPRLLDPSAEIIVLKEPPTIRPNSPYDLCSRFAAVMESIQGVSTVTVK
How it was run: as §1

Measured: log2 ratio of Biotin-Ahx-Ub-VS probe labelling

CC(NC(=O)CCl)c1cnn(C2CC2)c1 (stereo not given)
inactive: USP19 -0.305 | USP22 -0.22 | USP24 -0.409 | USP25 -0.784 | USP28 -0.621
